Source: PubChem BioAssay (NCATS)
Records with an inconclusive call do not appear. Entries that show only a call come without a potency. Values without a mark were called inactive. The source made the active and inactive calls. Calls come from the whole dose curve; as a rule, active = well fitted inhibition curve with a large enough effect; inconclusive = small, poorly fitted or top-dose-only effect; inactive = flat fitted curve, though single readings scatter.

Experiment: qHTS to identify inhibitors of the type 1 interferon - major histocompatibility complex class I in skeletal muscle: primary screen against the NCATS Pharmaceutical Collection (AID 1347407)
Details: human skeletal muscle cells, IFN-b-induced MHC-I HiBiT luminescence, 24 h; series mostly up to 45.9 µM
Outline: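 Immortalized human myoblasts (C25cl48) with HiBiT knocked into endogenous HLA-B*08:01 were stimulated with 4 ng/ml IFN-beta and treated with compounds (8-point, 1:5, top 46 uM final) for 24 h at 37 C; HiBiT lytic luminescence read.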

Structure (SMILES) | Potency | activity change, negative = inhibition
CC(C)(C(=O)c1cccnc1)c1cccnc1 | inactive | 
CCn1cc(C(=O)O)c(=O)c2cnc(N3CCCC3)nc21 |  | -17.9% [at 9.18 µM]
CC(C)(C)NC(=O)[C@@H]1CN(Cc2cccnc2)CCN1C[C@@H](O)C[C@@H](Cc1ccccc1)C(=O)N[C@H]1c2ccccc2C[C@H]1O | inactive | 
CC(=O)Nc1c(I)cc(I)c(C(=O)O)c1I | inactive | 
CCC(=O)c1c(O)cc(O)cc1O | inactive | 
C#C[C@]1(O)CC[C@H]2[C@@H]3CCc4cc(OC5CCCC5)ccc4[C@H]3CC[C@@]21C | inactive | 
C=C1C(=C/C=C2\CCC[C@]3(C)[C@@H]([C@H](C)/C=C/[C@@H](O)C4CC4)CC[C@@H]23)C[C@@H](O)C[C@@H]1O | inactive | 
CCCCc1nc(Cl)c(CO)n1Cc1ccc(-c2ccccc2-c2nn[nH]n2)cc1 | inactive | 
CN=C(NC#N)Nc1ccc(C2=NNC(=O)CC2C)cc1 (configuration not stated) | inactive | 
O=c1c(-c2ccccc2)c1-c1ccccc1 | inactive | 
COc1cc(OC)cc(OC)c1 | inactive | 
CNC(=O)CN(CCN(CCN(CC(=O)[O-])CC(=O)NC)CC(=O)[O-])CC(=O)[O-].O.[Gd+3] | inactive | 
COc1cc(C(=S)N2CCOCC2)cc(OC)c1OC | inactive | 
CC(=O)N/N=C/c1ccc([N+](=O)[O-])o1 | inactive | 
NC(=O)c1cc[n+](CC2=C(C(=O)[O-])N3C(=O)[C@@H](NC(=O)Cc4cccs4)[C@H]3SC2)cc1 | inactive | 
CCN(CCCCOC(=O)c1ccc(OC)c(OC)c1)C(C)Cc1ccc(OC)cc1 (configuration not stated) | inactive | 
CCN(CC)CCNC(=O)COc1ccc(Cl)cc1 | inactive | 
